We go through 21 compounds from PubChem BioAssay.

A word on the inhibition: it is the change of the read-out against control, counted positive when it falls.

The list shows a part of the results. The source made the active and inactive calls. Cut-off read from the data, not from the text of the source, unless noted: active = activity above about 50%; inactive = the rest.

Assay [1] concerns the target 72 kDa type IV collagenase (Homo sapiens) (UniProt P08253). In words: MMP-2 protease inhibition counter-screen, confirmation, counter-screen for CSN deneddylation inhibitor project, biochemical, fluorescence, single concentration (AID 720655;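 active = corrected plate-normalized z-score of 5 or more, or -5 or less, or inhibition of 15% or more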;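 note: plate controls were DMSO wells with enzyme for no effect and buffer wells lacking MMP-2 for full effect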). The following applies: recombinant MMP-2, FRET substrate fluorescence, 60 min; at 16.6 µM. For orientation: A counterscreen serves to expose hits that act by an unwanted route or on another target.

For assay [2], the target named is Prothrombin (Bos taurus) (UniProt P00735). In words: bovine thrombin inhibition counter-screen, confirmation, counter-screen for CSN deneddylation inhibitor project, biochemical, fluorescence polarization, single concentration (AID 720656;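 active = inhibition at or above a set limit, with a fluorescence interference ratio between 0.5 and a set maximum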). The following applies: bovine thrombin cleavage of Ub4-pepOG, at 16.6 µM, stronger effect = higher value.
For assay [3], the target named is COP9 signalosome complex subunit 5 (Homo sapiens) (UniProt Q92905). Description: Csn5 deneddylation inhibitors, confirmation, biochemical, fluorescence polarization, single concentration, SCF-Nedd8OG substrate (AID 720654; in the data active = inhibition above about 50%;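 note: 0% = DMSO with enzyme and 100% = no enzyme wells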). To be noted: Csn5 deneddylation of SCF-Nedd8OG, 90 min, at 16.6 µM, stronger effect = higher value. In general terms: Fluorescence polarisation rises when a labelled molecule tumbles more slowly, as on binding a larger partner.

Assay [4] addresses Tumor necrosis factor receptor superfamily member 10B (Homo sapiens) (UniProt O14763). Description: caspase-8 TRAIL sensitization, hit retest, confirmation, cell-based, NB7+caspase-8, with/without TRAIL, luminescence panel (AID 651596). The following applies: NB7 neuroblastoma + caspase-8, TRAIL sensitization, luminescence viability, with TRAIL, mean of runs, at 10 µM, stronger effect = higher value.

Assay in assay [5]: as above
The following applies: NB7 neuroblastoma + caspase-8, without TRAIL, luminescence viability, without TRAIL, mean of runs, at 10 µM.

In assay [6] the target is Tumor necrosis factor receptor superfamily member 10B (Homo sapiens) (UniProt O14763). Description: TRAIL sensitizers in caspase-8 expressing neuroblastoma cells, dose response, NB7 cells plus caspase-8, luminescence, panel (AID 652002). The following applies: NB7 neuroblastoma +caspase-8, TRAIL sensitization, luminescence viability, NB7+Caspase-8, with TRAIL, run 1; at 12.5 µM (top of the series).

For assay [7] the target is unchanged. The assay is described as above. The following applies: NB7 neuroblastoma +caspase-8, TRAIL sensitization, luminescence viability, NB7+Caspase-8, with TRAIL, run 2; at 12.5 µM (top of the series).
Assay in assay [8]: as above
The following applies: NB7 neuroblastoma +caspase-8, no TRAIL, compound-alone cytotoxicity counter-screen, luminescence viability, NB7+Caspase-8, run 1; at 12.5 µM (top of the series) unless noted.

Assay in assay [9]: as above
To be noted: NB7 neuroblastoma +caspase-8, no TRAIL, compound-alone cytotoxicity counter-screen, luminescence viability, NB7+Caspase-8, run 2; at 12.5 µM (top of the series) unless noted.

72 kDa type IV collagenase (Homo sapiens), sequence (P08253 whole entry, looked up): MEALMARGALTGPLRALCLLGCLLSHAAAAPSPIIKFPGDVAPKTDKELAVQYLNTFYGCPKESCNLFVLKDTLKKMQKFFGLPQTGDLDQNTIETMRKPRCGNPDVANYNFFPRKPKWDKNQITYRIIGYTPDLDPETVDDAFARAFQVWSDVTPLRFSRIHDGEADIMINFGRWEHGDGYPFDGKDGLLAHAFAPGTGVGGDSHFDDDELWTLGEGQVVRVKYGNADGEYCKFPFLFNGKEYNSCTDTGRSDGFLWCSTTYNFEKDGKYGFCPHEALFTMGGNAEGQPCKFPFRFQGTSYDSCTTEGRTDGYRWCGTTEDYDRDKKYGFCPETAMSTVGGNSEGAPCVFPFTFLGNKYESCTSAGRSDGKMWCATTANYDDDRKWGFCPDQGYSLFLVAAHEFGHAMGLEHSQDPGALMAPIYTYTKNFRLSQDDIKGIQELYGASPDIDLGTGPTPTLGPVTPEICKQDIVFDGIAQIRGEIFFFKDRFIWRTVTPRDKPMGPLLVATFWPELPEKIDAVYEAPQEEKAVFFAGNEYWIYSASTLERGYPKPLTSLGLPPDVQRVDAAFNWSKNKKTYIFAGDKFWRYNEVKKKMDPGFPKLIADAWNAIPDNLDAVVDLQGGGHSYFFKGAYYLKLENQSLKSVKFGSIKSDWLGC
Prothrombin (Bos taurus), sequence (P00735 whole entry, looked up): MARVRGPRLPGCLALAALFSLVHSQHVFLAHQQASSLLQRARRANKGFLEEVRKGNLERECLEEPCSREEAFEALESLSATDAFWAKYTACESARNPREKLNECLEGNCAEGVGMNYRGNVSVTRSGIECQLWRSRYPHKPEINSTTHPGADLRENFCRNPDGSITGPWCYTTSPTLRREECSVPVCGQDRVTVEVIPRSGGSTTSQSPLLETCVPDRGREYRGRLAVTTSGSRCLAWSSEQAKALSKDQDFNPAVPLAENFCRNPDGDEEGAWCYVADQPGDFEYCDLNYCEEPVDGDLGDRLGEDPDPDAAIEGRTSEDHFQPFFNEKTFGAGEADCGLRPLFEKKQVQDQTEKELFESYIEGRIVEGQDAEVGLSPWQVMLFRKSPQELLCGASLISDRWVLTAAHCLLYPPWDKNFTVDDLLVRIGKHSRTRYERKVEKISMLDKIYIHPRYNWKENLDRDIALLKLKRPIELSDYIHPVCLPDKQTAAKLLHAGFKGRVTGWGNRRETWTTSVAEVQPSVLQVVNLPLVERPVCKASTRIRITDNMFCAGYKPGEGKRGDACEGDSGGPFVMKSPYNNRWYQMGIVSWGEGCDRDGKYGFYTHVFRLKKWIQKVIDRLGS
Tumor necrosis factor receptor superfamily member 10B (Homo sapiens), sequence (O14763 whole entry, looked up): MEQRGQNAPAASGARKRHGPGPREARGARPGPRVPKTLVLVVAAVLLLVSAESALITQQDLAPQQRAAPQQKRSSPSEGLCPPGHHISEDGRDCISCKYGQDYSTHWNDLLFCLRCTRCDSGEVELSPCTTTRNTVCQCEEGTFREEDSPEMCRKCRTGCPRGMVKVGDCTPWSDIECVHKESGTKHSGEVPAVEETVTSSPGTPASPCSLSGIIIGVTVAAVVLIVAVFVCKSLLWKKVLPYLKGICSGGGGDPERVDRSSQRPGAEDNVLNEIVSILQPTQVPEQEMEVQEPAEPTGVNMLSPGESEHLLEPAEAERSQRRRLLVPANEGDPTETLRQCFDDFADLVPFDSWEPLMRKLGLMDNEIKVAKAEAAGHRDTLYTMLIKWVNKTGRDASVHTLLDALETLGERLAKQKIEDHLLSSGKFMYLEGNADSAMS
COP9 signalosome complex subunit 5 (Homo sapiens), sequence (Q92905 whole entry, looked up, one chain of several): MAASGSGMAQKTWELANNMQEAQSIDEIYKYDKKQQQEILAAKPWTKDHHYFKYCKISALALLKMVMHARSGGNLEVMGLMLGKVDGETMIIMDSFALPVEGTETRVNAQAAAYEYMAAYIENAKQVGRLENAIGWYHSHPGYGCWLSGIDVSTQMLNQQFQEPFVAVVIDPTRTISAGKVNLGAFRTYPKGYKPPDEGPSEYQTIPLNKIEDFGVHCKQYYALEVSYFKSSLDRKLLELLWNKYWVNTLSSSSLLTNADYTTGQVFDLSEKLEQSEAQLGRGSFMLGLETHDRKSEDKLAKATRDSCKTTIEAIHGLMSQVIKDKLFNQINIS

For `Cc1ccc(-c2nn(-c3ccccc3)cc2/C=C2\SC(=S)N(CCCCCC(=O)O)C2=O)o1`, the inhibition in assay [1] is -170% (active); in assay [2], -24.4% (inactive).

`Cc1ccc(C(=O)O)cc1-c1ccc(/C=C2\SC(=O)N(CC(=O)Nc3ccc4c(c3)OCO4)C2=O)o1`: the inhibition in assay [3] is 155% (active); in assay [1], -3.01% (inactive); in [2], 7.47% (inactive).

Consider `O=C(Nc1ccc2c(c1)OCO2)c1ccc2c(c1)OCO2`, for which the results for the activity in assay [4] and in assay [5] were 56.3% and 53.1%, respectively. In addition, the activity, % sensitization turned out to be 46.4% in [6], 44.3% in assay [7], 50.5% in assay [8] and 33.4% in [9].

As to `COc1ccc(NS(=O)(=O)c2cccc(C(=O)N/N=C/c3c(F)c(F)c(F)c(F)c3F)c2)cc1`, the values for the activity in [4] and in assay [5] were 77.2% and 47.5%, respectively. The activity, % sensitization in [6] is 7.56%; in [7], 35.1%; in assay [8], -2.02%; in assay [9], 41.3%.

For the compound `O=C(Nc1ccc2ccccc2c1)c1ccc(Cl)cc1`, the activity worked out at 63.1% in [4] and 51.3% in assay [5]. Further, the activity, % sensitization in assay [6] is 33.9%; in [7], 31.4%; in assay [8], 13%; in [9], -8.49%.

Consider `COc1cc(/C=C2/C(=O)NN(c3cccc(Cl)c3)C2=O)cc(Br)c1O`, for which the inhibition in assay [3] is 27.3% (inactive); in assay [1], -17.1% (inactive); in assay [2], 36.3% (active).

`CC(C)C[C@H](NC(=O)c1nc[nH]c1C(=O)N[C@@H](CC(C)C)C(=O)OCc1ccccc1)C(=O)OCc1ccccc1`: the activity in assay [4] is 71.4%; in [5], 38.8%. Also, the activity, % sensitization is -20.3% in assay [6], 9.61% in [7], 0.235% in [8] and -15.4% in assay [9].

In the case of `O=C1Cc2c(-c3ccccc3)cc(-c3cccc(Cl)c3)nc2-c2ccccc2N1`, the activity in assay [4] turned out to be 52.9%; in assay [5], 39.5%. Besides, the activity, % sensitization in [6] was -1.76%; in assay [7], -0.0597%; in assay [8] it was -14.1%; in [9], -20.4%.

Turning to `COC(=O)c1ccc(/C=C/c2nc3ccccc3c(=O)[nH]2)cc1`, the values for the activity in assay [4] and in assay [5] were 60.9% and 52.2%, respectively. For the same compound, the activity, % sensitization in [6] is -15.3%; in assay [7], -22.1%; in [8], 2.64%; in assay [9], -17.7%.

With `CC(C)(C)OC(=O)[C@H](Cc1ccccc1)NC(=O)c1[nH]cnc1C(=O)Nc1ccccc1F`, the figures for the activity in [4] and in assay [5] were 54.9% and 54.8%, respectively. For the same compound, the activity, % sensitization in assay [6] is 16.8%; in assay [7], -4.6%; in assay [8], 6.22%; in [9], 2.55%.

As for `CS(=O)(=O)c1ccc2c(c1)SC1=NC(=O)/C(=C/c3ccco3)C(=N)N12`, the values for the inhibition in assay [3], in [1] and in [2] were 50% (inactive), 4.65% (inactive) and 41.6% (active), respectively.

With `O=C(N/N=C/c1ccc2cccnc2c1)c1ccco1`, the activity in assay [4] was determined as 47.2%; in [5] it was 37%. For the same compound, the activity, % sensitization was 37.5% in assay [6], 50.7% in assay [7], 39.1% in assay [8] and 35.6% in [9].

On to `O=C(O)C(c1ccccc1)N1C(=O)/C(=C\c2ccc(-c3cccc(Cl)c3)o2)SC1=S` (configuration not stated), for which the inhibition in [3] is 14.6% (inactive); in assay [1], -20.6% (inactive); in assay [2], 51.9% (active).

Regarding `Clc1nc(Cl)c2ncn(-c3ccccc3)c2n1`, the results for the activity in assay [4] and in [5] were 81% and 52.3%, respectively. Moreover, the activity, % sensitization in assay [6] was -4.89%; in [7], -7.36%; in assay [8] it was 2.2%; in assay [9], -11.5%.

On to `COc1ccc(-c2cc(C(=O)N/N=C/c3cccnc3)c3ccccc3n2)cc1`, for which the activity in assay [4] is 45.5%; in assay [5] it was 40.8%. The activity, % sensitization in assay [6] was 22.7%; in [7], 33.2%; in assay [8], 21.2%; in assay [9], 40.4%.

Consider `c1ccc(Nc2nnc(-c3cccnc3)s2)cc1`, for which the activity was found to be 57.6% in assay [4] and 40.5% in [5]. Further, the activity, % sensitization in [6] was 46.2%; in [7], 42.2%; in assay [8], -5.23%; in assay [9], -13.3%.

As for `Cc1nc2cc(NC(=O)Nc3cccc([N+](=O)[O-])c3)ccc2n1C`, the activity in [4] was 64.2%; in assay [5], 54.4%. In addition, the activity, % sensitization in [6] stood at 44.4%; in assay [7] it was 49.5%; in assay [8] it was 0.985%; in assay [9] it was 3.35%.

Turning to `CCCCCCCn1c2c(c(=N)c3ccccc31)CCC2`, the values for the activity in [4] and in [5] were 64.8% and 51.8%, respectively. Further, the activity, % sensitization in assay [6] was 30.9%; in [7], 38.9%; in assay [8] it was 0.756%; in [9], 28%.

In the case of `Cc1cccc(CC(=O)Nc2cc(C)c3c(=O)oc4ccccc4c3n2)c1`, the figures for the activity in assay [4] and in assay [5] were 67.3% and 45.5%, respectively. Also, the activity, % sensitization is -12.3% in assay [6], -4.35% in [7], -6.37% in [8] and 0.373% in assay [9].

As to `CC(C)(C)C1C/C(=C/c2ccco2)C(=O)/C(=C/c2ccco2)C1` (configuration not stated), the inhibition was 71.5% (active) in [3], 1.32% (inactive) in assay [1] and 10.1% (inactive) in assay [2].

Consider `Cc1ccc2c(c1)-c1nc3ccccc3cc1C2=NC1CCCCC1`, for which the activity amounted to 49.6% in [4] and 41.6% in assay [5]. In addition, the activity, % sensitization in assay [6] is 26.1%; in [7], 46.1%; in assay [8], 4.61%; in [9], -9.3%.
